Test results: PubChem BioAssay (NCATS)
Records with an inconclusive call do not appear. Activity calls are given as the source filed them. Calls follow the shape of the dose curve; as a rule, active = well fitted curve in the direction sought with a large enough effect; inconclusive = small, poorly fitted or top-dose-only effect, or another doubt; inactive = no such curve, though single readings can be large; an effect the other way counts as inactive or inconclusive.

Tests used:
[1] = qHTS of pediatric cancer cell lines to identify multiple opportunities for drug repurposing: Primary screen for control Hh wild type fibroblast cells (AID 1347106); settings: Hh wild-type fibroblast viability, CellTiter-Glo luminescence, 48 h; series mostly up to 46 µM; also: nearly all actives have a fitted effect of over 55% in size
Summary of the method: (§1)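 Cells (500-1,000/well) in growth media were settled 5 h at 37 degrees C, then given compounds for 48 h. Viability was read as CellTiter-Glo luminescence. Primary runs used MIPE at 11 points (0.78 nM-46 µM) and NPC at 8 points (0.59 nM-46 µM); follow-ups used 11 points.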

[2] = qHTS of pediatric cancer cell lines to identify multiple opportunities for drug repurposing: Primary screen for Rh30 cells (AID 1347107); settings: Rh30 rhabdomyosarcoma viability, CellTiter-Glo luminescence, 48 h; series mostly up to 46 µM; also: nearly all actives have a fitted effect of over 75% in size
Summary of the method: as §1

[3] = qHTS of pediatric cancer cell lines to identify multiple opportunities for drug repurposing: Primary screen for MG 63 (6-TG R) cells (AID 1347105); settings: MG 63 (6-TG R) viability, CellTiter-Glo, 48 h; series mostly up to 46 µM; also: nearly all actives have a fitted effect of over 50% in size
Summary of the method: (§2)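 Following a 5-hour attachment period, cells at 500-1,000/well received compounds and were cultured for 48 hours. CellTiter-Glo was added and luminescence read to estimate viable, metabolically active cells.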

[4] = qHTS of pediatric cancer cell lines to identify multiple opportunities for drug repurposing: Primary screen for Rh41 cells (AID 1347108); settings: Rh41 rhabdomyosarcoma viability, CellTiter-Glo luminescence, 48 h; series mostly up to 46 µM; also: nearly all actives have a fitted effect of over 70% in size
Summary of the method: as §2

[5] = qHTS of pediatric cancer cell lines to identify multiple opportunities for drug repurposing: Confirmatory screen for NB1643 cells (AID 1347109); settings: NB1643 neuroblastoma cell viability; series mostly up to 45.9 µM; also: nearly all actives have a fitted effect of over 45% in size
Summary of the method: as §1

[6] = qHTS of pediatric cancer cell lines to identify multiple opportunities for drug repurposing: Confirmatory screen for A673 cells (AID 1347110); settings: A673 Ewing sarcoma cell viability; series mostly up to 45.9 µM;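 also: cells exposed to compound for 48 h before the viability read; nearly all actives have a fitted effect of over 65% in size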
Summary of the method: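 Viability was read as ATP luminescence (CellTiter-Glo) after 48 h of compound exposure at 37 C in A673 cells seeded at 500-1,000/well. Titrations reached 46 uM final, with 11 points in the confirmatory screen. Concentration-response curves were fitted directly.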

[7] = qHTS of pediatric cancer cell lines to identify multiple opportunities for drug repurposing: Confirmatory screen for SK-N-MC cells (AID 1347111); settings: SK-N-MC cell viability; series mostly up to 45.9 µM;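 also: cells exposed to compound for 48 h before the readout; nearly all actives have a fitted effect of over 70% in size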
Summary of the method: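 Metabolically active cells were quantified by ATP-dependent luminescence (CellTiter-Glo, 15 min at room temperature) following 48 h treatment. Cells had been plated at 500-1,000 per well and settled for 5 h beforehand.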

[8] = qHTS of pediatric cancer cell lines to identify multiple opportunities for drug repurposing: Confirmatory screen for BT-12 cells (AID 1347112); settings: BT-12 rhabdoid tumor cells, viability; series mostly up to 45.9 µM; also: nearly all actives have a fitted effect of over 55% in size
Summary of the method: as §1

[9] = qHTS of pediatric cancer cell lines to identify multiple opportunities for drug repurposing: Confirmatory screen for LAN-5 cells (AID 1347113); settings: LAN-5 neuroblastoma cell viability; series mostly up to 45.9 µM; also: nearly all actives have a fitted effect of over 65% in size
Summary of the method: as §1

[10] = qHTS of pediatric cancer cell lines to identify multiple opportunities for drug repurposing: Confirmatory screen for DAOY cells (AID 1347114); settings: DAOY medulloblastoma cells viability, cytotoxicity qHTS; series mostly up to 45.9 µM; also: nearly all actives have a fitted effect of over 65% in size
Summary of the method: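 Viability measured as metabolically active cells via CellTiter-Glo luminescence following 48 hours of compound exposure, 11-point dilutions in confirmatory testing. 500-1,000 cells/well plated 5 hours before dosing; controls were DMSO and 2.3 µM bortezomib.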
Potency is read from the fitted curve at half-maximal effect.

CCCCCN(CCC12CC3CC(CC(C3)C1)C2)C(=O)NCCCc1ccncc1
Potency [1]: inactive | Potency [2]: inactive

CN(C)Cc1c(C(=O)NCCOc2ccc(C(=O)NO)cc2)oc2ccccc12
Potency [3]: 3720 nM (active) | Potency [4]: 1480 nM (active) | Potency [5]: 465 nM (active) | Potency [6]: 1310 nM (active) | Potency [7]: 585 nM (active) | Potency [8]: 8270 nM (active) | Potency [9]: 928 nM (active) | Potency [10]: 2610 nM (active)

O=C(O)CCCc1c[nH]c2ccccc12
Potency [1]: inactive | Potency [2]: inactive | Potency [4]: inactive

CC(=O)Nc1sc2c(c1-c1nc3ccccc3s1)CNC2
Potency [1]: inactive

Nc1nccc(Oc2ccc(NC(=O)c3c[nH]cc(-c4ccc(F)cc4)c3=O)cc2F)c1Cl
Potency [1]: inactive | Potency [2]: inactive | Potency [4]: 18700 nM (active)

Nc1ccc(C(=O)c2cc3c(ccc4ccccc43)[nH]2)cc1
Potency [1]: inactive | Potency [2]: inactive | Potency [4]: 4690 nM (active)

CN1CCC(CNc2ccc3ncc(-c4cccc(OC(F)(F)F)c4)n3n2)CC1
Potency [1]: 18700 nM (active) | Potency [2]: 23500 nM (active) | Potency [4]: 18700 nM (active)

COc1ccc2c(c1)CC[C@@H](CN(C)CC(=O)O)[C@H]2c1ccccc1
Potency [1]: inactive | Potency [2]: inactive | Potency [4]: 5900 nM (active)

Cn1c(=O)n(-c2ccc(C(C)(C)C#N)cc2)c2c3cc(-c4cnc5ccccc5c4)ccc3ncc21
Potency [3]: 14.8 nM (active) | Potency [4]: 132 nM (active) | Potency [6]: 2610 nM (active) | Potency [7]: 2330 nM (active) | Potency [9]: 2080 nM (active)

Cc1cc(N2CCOCC2)cc2[nH]c(-c3c(NC[C@@H](O)c4cccc(Cl)c4)cc[nH]c3=O)nc12
Potency [3]: 2960 nM (active) | Potency [4]: 296 nM (active) | Potency [5]: 827 nM (active) | Potency [6]: 1170 nM (active) | Potency [7]: 737 nM (active) | Potency [9]: 1170 nM (active) | Potency [10]: 3290 nM (active)
